# RECQ1 inh-1: blocks DNA unwinding by human RECQ1. RECQ1 DNA unwinding, red fluorescence kinetic read. Potency, µM (highest dose often 57.3 µM), inactives show top-dose activity, negative = inhibition, most hits filed as inhibitors. 0.54% of 240,000 active. AID 2549;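 further: plate controls were vehicle for no effect and no enzyme for full effect; nearly all actives have a fitted effect of over 30% in size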
#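 RECQ1T1 50 nM; forked duplex (20 bp + 30-nt ss tails) 200 nM, ATP 2 mM final; pH 8.0, 2 mM MgCl2, 2.5 ug/ml poly(dI-dC); 15 min compound preincubation; discontinuous kinetic read over 2 h at RT.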
# L3MBTL1 block: blocks human L3MBTL1 | Q9Y468 | AlphaScreen L3MBTL1–H3K9me1 peptide binding | Potency, µM (series often up to 57.1 µM), for the others: at the top dose activity, negative = inhibition, most hits filed as inhibitors | 0.66% of 230,000 active; further: nearly all actives have a fitted effect of over 60% in size
#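 Displacement of a biotinylated histone H3(1-15) peptide monomethylated at Lys9 (75 nM) from L3MBTL1 (50 nM) was measured by AlphaScreen after a 30 min room-temperature compound incubation; cefsulodin titration served as intraplate control.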
# TDP1 block: TDP1 (human) enzyme inhibition; Q9NUW8; Potency, µM (doses to about 130 µM), without a hit: at the highest dose activity change, negative = inhibition, actives largely listed as inhibitors; 0.28% of 350,000 active; recombinant TDP1, AlphaScreen DNA substrate cleavage; AID 485290; further: nearly all actives have a fitted effect of over 40% in size
#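 Recombinant human Tdp1 (E. coli-expressed, 1 nM final) preincubated with compounds 15 min at room temperature, then 5'-biotin/3'-phosphotyrosine-FITC DNA substrate (15 nM final) added for 5 min. AlphaScreen beads (10 ug/ml final) added 10 min; cleavage lowers signal.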
# BLM helicase inh: Bloom syndrome helicase (human) inhibition | P54132 | recombinant BLM DNA unwinding, fluorescence dequenching | Potency, µM (series often up to 56.1 µM), for the others: at the highest dose activity change, negative = inhibition, hits mostly inhibitors | 0.2% of 350,000 active;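 further: plate controls were vehicle for no effect and no enzyme for full effect; nearly all actives have a fitted effect of over 35% in size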
# APE1 inh: inhibitors of human APE1 endonuclease. Potency, µM (doses to about 65.8 µM), inactives show at the top dose activity change, negative = inhibition, actives largely listed as inhibitors. P27695. recombinant APE1, TAMRA/BHQ-2 abasic DNA cleavage fluorescence. AID 2517. 0.35% of 350,000 active;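 further: plate controls were vehicle for no effect and reference inhibitor for full effect; nearly all actives have a fitted effect of over 55% in size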
# Target sequence (P27695 whole entry, looked up): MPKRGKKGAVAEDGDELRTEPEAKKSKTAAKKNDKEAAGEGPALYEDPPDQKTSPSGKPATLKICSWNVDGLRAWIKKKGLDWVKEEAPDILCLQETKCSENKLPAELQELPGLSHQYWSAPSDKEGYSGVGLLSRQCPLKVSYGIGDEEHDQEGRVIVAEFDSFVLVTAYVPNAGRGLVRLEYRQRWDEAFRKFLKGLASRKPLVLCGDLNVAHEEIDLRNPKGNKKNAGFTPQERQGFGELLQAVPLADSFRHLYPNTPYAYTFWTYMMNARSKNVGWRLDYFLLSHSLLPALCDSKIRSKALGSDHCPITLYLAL
#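 Activity was derived from the fluorescence gain between first and third kinetic reads (60 s intervals, ex 525/em 598 nm) after 50 nM THF-abasic TAMRA/BHQ-2 duplex was added to 0.75 nM APE1 preincubated 15 min with compound.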
# JMJD2E inh: blocks human JMJD2E demethylase activity. JMJD2E catalytic domain, FDH-coupled NADH fluorescence (FDH is formaldehyde dehydrogenase). Potency, µM (highest dose often 57.1 µM), without a hit: at the highest dose activity change, negative = inhibition, actives largely listed as inhibitors. B2RXH2. 1.6% of 230,000 active; active means well fitted inhibition curve with a large enough effect, not every such curve was filed as active; inconclusive means small, poorly fitted or top-dose-only effect, or another doubt; inactive means no such curve, though single readings can be large or run the other way;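 further: 0% = wells with enzyme and -100% = buffer wells without enzyme; nearly all actives have a fitted effect of over 50% in size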
# RECQ1 conf: confirmation of human RECQ1 helicase inhibitors; shares compounds with RECQ1 inh-1; RECQ1 helicase DNA unwinding, fluorescence; Potency, µM (doses to about 229 µM), inactives show at the top dose activity change, negative = inhibition, actives largely listed as inhibitors; 28% of 610 active; AID 2708; further: nearly all actives have a fitted effect of over 45% in size
# RECQ1 ADP FP: ADP displacement flagged in RECQ1 inhibitor counter-screen. shares compounds with RECQ1 inh-1. ADP fluorescence polarization displacement counterscreen. Potency, µM (series often up to 228 µM), inactives show at the top dose activity change, negative = inhibition, hits mostly inhibitors. 27% of 530 active. AID 2711; further: nearly all actives have a fitted effect of over 45% in size
# RECQ1 inh-2: confirmation of human RECQ1 helicase inhibitors; shares compounds with RECQ1 inh-1; recombinant RECQ1 DNA unwinding, red fluorescence; Potency, µM (highest dose often 119 µM), inactives show at the top dose activity, negative = inhibition, most hits filed as inhibitors; 15% of 1,100 active; AID 504841; further: nearly all actives have a fitted effect of over 50% in size
# Starred values were filed as active, the others as inactive; i = inactive; u = inconclusive; x = not tested or not shown; ! = not active in a repeat; [ ] = dose if it differs, or a comment. Many of the other results were omitted from the sample, so hits are more common in it than they were. Unless noted, the call rests on the fitted dose curve; in most records, active means well fitted curve in the direction sought with a large enough effect; inconclusive means small, poorly fitted or top-dose-only effect, or another doubt; inactive means no such curve, though single readings can be large; an effect the other way counts as inactive or inconclusive. Unless noted, on the % scale 0 is the no-effect control and ±100 the full control effect; potency means the concentration at half of the fitted maximal effect.
SMILES,RECQ1 inh-1,L3MBTL1 block,TDP1 block,BLM helicase inh,APE1 inh,JMJD2E inh,RECQ1 inh-2,others
CCN1/C(=C/c2cc[n+](CCCS(=O)(=O)[O-])c3ccccc23)Sc2ccccc21,u,-23%,4%,-12%,u,-12%,56µM*,
O=C(COC(=O)c1ccc([N+](=O)[O-])s1)Nc1ccc(Cl)cn1,-13%,u,0%,-18%,13%,3%,x,
Cc1ccc(NC(=O)Cc2cc(C(=O)O)c3ccccc3n2)c(C)c1,i,5%,0%,0%,0%,-16%,x,RECQ1 conf=11%;RECQ1 ADP FP=-1%
C=CCN1C(=O)CS/C1=N\S(=O)(=O)c1ccc(Cl)cc1,u,1%,1%,0%,-4%,8%,-10%,
COc1ccc(NC(=O)c2csc(Cc3ccc(Cl)cc3)n2)cc1,u,21%,-13%,-10%,6%,u,-48%,
CN(C)S(=O)(=O)c1ccc2c(c1)nc(CCC(=O)O)n2C,-9%,-7%,5%,-5%,15%,-4%,x,RECQ1 conf=20%;RECQ1 ADP FP=100µM*
N#Cc1nc(Nc2cccc(F)c2)nc(NC2CCCC2)n1,x,x,-4%,x,x,x,x,
O=C1c2ccccc2C(=O)c2c(NCCCN(CCO)CCO)cccc21,20µM*,u,4%,16µM*,u,-3%,18µM*,
Cc1n[nH]c(C)c1N1C(=O)c2cccc3c(N4CCCCCC4)ccc(c23)C1=O,28µM*,4%,3%,-4%,-2%,-11%,79µM*,
CCN(CC)CCNC(=O)C1CCN(c2cc(C)nc3c(-c4ccc(Cl)cc4)c(C)nn23)CC1,x,x,0%,-1%,x,x,x,
O=C(Nc1cccc(S(=O)(=O)NC2=NCCC2)c1)c1cc(-c2ccco2)nc2ccccc12,11µM*,7.1µM*,x,10µM*,7.9µM*,u,u,RECQ1 conf=14µM*;RECQ1 ADP FP=40µM*
COc1ccc(-n2nc(C(=O)Nc3cc(C)ccn3)c3c4ccccc4n(C)c3c2=O)cc1,x,x,-2%,-4%,x,x,x,
CCOc1ccc(N2CC(c3nc4ccccc4n3Cc3cccc(Cl)c3)CC2=O)cc1 (stereo not given),x,x,-1%,-7%,x,x,x,
O=C(CNS(=O)(=O)c1c(Cl)cccc1Cl)OCC(=O)c1ccc[nH]1,u,-23%,-3%,-26%,7%,2%,-23%,
CONC(=O)C[C@@H](C#N)NC(=O)[C@@H]1CCCN1C(=O)[C@@H](NC(=O)c1ccc(N)c(Cl)c1)C(C)(C)C,x,x,-6%,x,x,x,x,
COCCOC(=O)c1c(NC(=O)CN2CCc3ccccc32)sc(C(N)=O)c1C,20µM*,-8%,-4%,1%,-3%,-5%,-8%,
c1coc(-c2nc3n(n2)C2(CCCCC2)[C@@H]2CCCC[C@@H]2N3)c1,x,x,4%,-4%,x,x,x,

# Screens (PubChem BioAssay)
